Screening data deposited in PubChem by NMMLSC.
An excerpt weighted towards active compounds, which were near 2.2% of everything screened.
MEKK3 PB1 HTS = MEKK3-MEK5 PB1 interaction, increase or decrease | binding response (% of control), % at 10 µM | Q99759 | bead-based flow cytometry, Alexa488-MEK5 binding to MEKK3; actives lie on both sides; 0 = blocked by unlabeled MEK5, 100 = vehicle | hit rate 1.4% among 290,000 | AID 1529;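 active means binding response more than 3 SD above or below the average of its plate-row segment, actives on both sides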;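 further: Alexa488 bead fluorescence after subtracting the streptavidin-only scavenger bead signal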
MEKK2 WT-MEK5 = raises or lowers MEK5 binding to wildtype human MEKK2 PB1 domain | binding response (% of control), % at 10 µM | hit rate 1.1% among 290,000 | AID 1531 | Q9Y2U5 | bead flow cytometry, Alexa488-MEK5 binding to MEKK2 WT; actives lie on both sides; in the data active means binding response below about 67% or above about 130%
MEKK2 mut-MEK5 = signal of MEK5 binding to mutant human MEKK2 PB1 domain; bead flow cytometry, Alexa488-MEK5 binding to MEKK2 mutant; percent response, % at 10 µM; hit rate 0.35% among 290,000; AID 1530; in the data active means percent response above about 24%, passing the limit was not always enough
VLA-4 inh = inhibition in a human VLA-4 binding assay; P13612; VLA-4 expressing cells, ligand binding flow cytometry; inhibition, % (about 7 µM as worked out from the volumes in the protocol); hit rate 0.2% among 330,000; in the data active means inhibition above about 50%
Target sequence (P13612 whole entry, looked up): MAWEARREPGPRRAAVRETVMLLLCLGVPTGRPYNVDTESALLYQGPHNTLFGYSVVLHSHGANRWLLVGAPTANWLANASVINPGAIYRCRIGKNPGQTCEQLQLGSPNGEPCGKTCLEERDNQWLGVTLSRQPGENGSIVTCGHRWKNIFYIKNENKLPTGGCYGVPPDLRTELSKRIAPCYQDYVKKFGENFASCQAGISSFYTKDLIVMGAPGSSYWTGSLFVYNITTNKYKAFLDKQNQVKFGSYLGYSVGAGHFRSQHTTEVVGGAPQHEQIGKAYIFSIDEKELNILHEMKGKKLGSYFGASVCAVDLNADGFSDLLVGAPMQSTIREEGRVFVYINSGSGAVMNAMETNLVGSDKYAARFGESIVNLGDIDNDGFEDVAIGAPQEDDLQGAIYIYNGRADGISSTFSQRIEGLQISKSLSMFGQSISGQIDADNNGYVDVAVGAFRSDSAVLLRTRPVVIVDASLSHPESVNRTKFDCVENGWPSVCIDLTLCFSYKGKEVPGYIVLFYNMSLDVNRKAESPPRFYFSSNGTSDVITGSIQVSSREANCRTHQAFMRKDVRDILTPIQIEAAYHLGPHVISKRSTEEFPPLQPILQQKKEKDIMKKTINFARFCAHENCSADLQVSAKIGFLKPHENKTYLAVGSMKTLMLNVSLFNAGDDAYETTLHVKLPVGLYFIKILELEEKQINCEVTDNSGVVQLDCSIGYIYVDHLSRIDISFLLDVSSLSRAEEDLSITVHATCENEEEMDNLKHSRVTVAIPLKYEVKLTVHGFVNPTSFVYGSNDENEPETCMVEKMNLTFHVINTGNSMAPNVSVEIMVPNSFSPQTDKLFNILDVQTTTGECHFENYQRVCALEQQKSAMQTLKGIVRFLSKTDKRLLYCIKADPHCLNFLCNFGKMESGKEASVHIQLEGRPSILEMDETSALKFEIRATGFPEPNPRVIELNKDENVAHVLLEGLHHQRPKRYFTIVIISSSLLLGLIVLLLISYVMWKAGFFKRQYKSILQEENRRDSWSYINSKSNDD
MEKK2wt confirm = raises or lowers MEK5 binding to wildtype human MEKK2, retest; shares compounds with MEKK3 PB1 HTS; bead flow cytometry, Alexa488-MEK5 binding to MEKK2 WT; actives lie on both sides; binding response (% of control), % at 10 µM; hit rate 2.4% among 5,900; AID 1892; in the data active means binding response below about 16% or above about 210%; inactive means in between
MEKK2mut confirm = signal of MEK5 binding to mutant human MEKK2, retest. bead flow cytometry, Alexa488-MEK5 binding to MEKK2 mutant. hit rate 2% among 5,900. shares compounds with MEKK3 PB1 HTS. percent response, % at 10 µM; in the data active means percent response mostly above about 71%, no sharp cut-off; inactive means mostly below about 38%;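 further: higher means compound restores mutant binding toward wildtype level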
MEKK3-MEK5 inh = confirmation of inhibitors of MEK5 binding to human MEKK3. shares compounds with MEKK3 PB1 HTS. bead flow cytometry, Alexa488-MEK5 binding to MEKK3; stronger effect = lower value. binding response (% of control), % at 10 µM. hit rate 1.8% among 5,900. AID 1894;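 active means binding response below 72% of control, or above a set upper limit, though filed actives all read lower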;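 further: 100% = DMSO only wells and 0% = binding blocked by excess unlabeled MEK5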
Numbers without * were called inactive; x = not tested or not shown; ! = a repeat was not active; [ ] = dose if it differs, or a comment.

SMILES	MEKK3 PB1 HTS	MEKK2 WT-MEK5	MEKK2 mut-MEK5	VLA-4 inh	MEKK2wt confirm	MEKK2mut confirm	MEKK3-MEK5 inh
COc1ccc(Cn2c(-c3ccc(OC)cc3)nc3c(c(=O)c4ccccc4n3C)c2=O)cc1	102.0	94.0	11.0	9.3	x	x	x
O=CC1=C(c2ccccc2)Oc2ccccc2O1	110.0	107.0	8.0	8.9	x	x	x
Cc1ccccc1S(=O)(=O)Cc1ccc(C(=O)NCc2ccccc2)o1	100.0	103.0	0.0	7.7	x	x	x
COc1ccc(NC(=O)Cc2c(SC)c3ccccc3n2Cc2ccccc2)cc1	160.0*	109.0	1.0	1.7	98.0	-3.0	100.0
COc1ccc(-n2c(=O)c3ccccc3n(CC(=O)Nc3cccc(OC)c3)c2=O)cc1	50.0*[inhibitor]	62.0	-16.0	-2.6	103.0	6.0	106.0
COc1ccc(OC)c(S(=O)(=O)N2CCCC2C(=O)NC(C)c2ccccc2)c1 (centres undefined)	98.0	105.0	3.0	-4.2	x	x	x
CC(=O)Nc1nnc(-c2ccccn2)o1	134.0*	103.0	0.0	0.5	100.0	8.0	99.0
COc1ccc(/C=N/NC(=O)CNC(=O)c2ccc3c(c2)OCCO3)c(C(=O)O)c1OC	104.0	104.0	5.0	15.9	x	x	x
Cc1ccc(C)c(NC(=S)N=Nc2c(O)n(C)c3ccc(S(=O)(=O)N4CCOCC4)cc23)c1	62.0*[inhibitor]	102.0	1.0	-2.2	81.0	-12.0	83.0
CC(C)(CC(=O)O)CC(=O)Nc1ccc(Oc2ccc(C(C)(C)C)cc2)nc1	107.0	102.0	2.0	-4.1	x	x	x
CCOc1cc(/C=N/O)ccc1OCc1ccc(F)cc1	108.0	108.0	2.0	-0.3	x	x	x
CCOc1cc(/C=N/N=C(N)N)ccc1OCc1ccc(Cl)cc1	104.0	149.0*	6.0	16.9	202.0	63.0	109.0
O=C(OCC(=O)N1CCCCCC1)c1ccc[nH]c1=O	x	x	x	3.4	x	x	x
CCN(CC)CCn1c(NCc2ccco2)nc2ccccc21	85.0	101.0	-1.0	3.8	x	x	x
Cc1nc2ccccc2n1S(=O)(=O)N(C)C	141.0*	125.0	10.0	3.1	102.0	1.0	101.0
COc1cc(CC(=O)OCC(=O)Nc2cc([N+](=O)[O-])ccc2Cl)cc(OC)c1OC	97.0	58.0*[inhibitor]	9.0	3.8	90.0	-6.0	97.0
C#CCOCCOCCOCCNc1nc(N2CCN(C(=O)[C@H]([C@@H](C)CC)n3cc([C@@H](N)CO)nn3)CC2)nc(N2CCN(C(=O)[C@H](CCCCN)n3cc([C@@H](N)C(C)CC)nn3)CC2)n1 (some centres undefined)	106.0	124.0	14.0	1.2	x	x	x
Cc1ccc(C(=O)NCCN2C3=NC[C@H](C(C)C)N3C[C@H]2Cc2ccc(O)cc2)cc1Br	105.0	145.0*	34.0	0.4	100.0	-6.0	82.0
Cc1[nH]nc(SCC(=O)Nc2ccc(C#N)cc2)c1[N+](=O)[O-]	133.0*	107.0	1.0	-0.4	101.0	4.0	103.0
CNCCCCOc1ccccc1Cc1ccccc1	104.0	125.0	6.0	13.7	x	x	x
CCC(C)(C)NC(=O)CN(C(=O)C(=O)Nc1ccc2c(c1)OCCO2)C1CC1	98.0	101.0	2.0	6.2	x	x	x
O=S1(=O)N=C(N2CCOCC2)c2ccccc21	110.0	113.0	10.0	-4.4	x	x	x
CCCN1CCC(=O)N(CCSc2ccccc2)CC1	101.0	106.0	1.0	-50.6	x	x	x
C/C(=C/C(=O)Nc1cccc(F)c1)N1CCCC1	98.0	90.0	-10.0	7.4	x	x	x
COC(=O)C1C(=O)N2CCCSC2=C(C#N)C1c1cccs1 (centres undefined)	55.0*[inhibitor]	59.0	-11.0	4.1	101.0	0.0	103.0
SMILES	MEKK3 PB1 HTS	MEKK2 WT-MEK5	MEKK2 mut-MEK5	VLA-4 inh	MEKK2wt confirm	MEKK2mut confirm	MEKK3-MEK5 inh
CC(=O)NCCNC(=O)c1cccc(NS(=O)(=O)c2ccc3c(c2)OCCO3)c1	x	x	x	13.4	x	x	x
FC(F)(F)Oc1ccc(Nc2nc(N3CCOCC3)nc(N3CCOCC3)n2)cc1	103.0	107.0	1.0	10.9	x	x	x
O=C(Nc1ccc2nc(-c3cccs3)c(-c3cccs3)nc2c1)NC1CC1	68.0*[inhibitor]	20.0*[inhibitor]	-18.0	2.0	54.0	-20.0	95.0
COc1ccc(NC(=O)C2(S(=O)(=O)c3ccc(C)cc3)CC2)cc1OC	100.0	97.0	1.0	-0.8	x	x	x
C#CCOCCOCCOCCNc1nc(N2CCN(C(=O)C(Cc3ccc(O)cc3)n3cc(C(N)CC(C)C)nn3)CC2)nc(N2CCN(C(=O)C(Cc3cc4ccccc4[nH]3)n3cc(C(N)Cc4ccc(O)cc4)nn3)CC2)n1 (centres undefined)	117.0	258.0*	112.0*	1.6	221.0*	86.0*	118.0
CN1CCN(c2nc(-c3ccccc3)nc(-c3ccccc3)c2C#N)CC1	116.0	146.0*	22.0	11.7	122.0	10.0	100.0
CN(C)CCCNc1nc2sc3c(c2c(=O)n1CCc1ccccc1)CCCCC3	111.0	183.0*	49.0	9.6	166.0	45.0	108.0
CN1CCN(CCCN2c3ccccc3Sc3ccc(Cl)cc32)CC1	107.0	188.0*!	23.0	42.1	157.0	24.0	109.0
O=C(CN1CCCc2ccccc21)NCCc1ccc(F)cc1	45.0*[inhibitor]	52.0	-20.0	1.1	96.0	-2.0	102.0
CCSc1ncc(CO)c(N)n1	103.0	96.0	1.0	16.0	x	x	x
C[C@@H]1C=CC(=O)O[C@@H]1c1ccc(C(F)(F)F)cc1	98.0	96.0	-6.0	x	x	x	x
c1ccc(CSc2ccc(-c3cccs3)nn2)nc1	105.0	103.0	0.0	-8.8	x	x	x
COc1ccc(NC(=O)C2CCN(S(=O)(=O)c3ccc4c(c3)NC(=O)CO4)CC2)cc1	99.0	98.0	0.0	19.3	x	x	x
Cc1cc(NC(=O)CCSc2ccccc2)ccc1Br	133.0*	113.0	-1.0	27.4	104.0	-4.0	105.0
O=C(CCC(=O)N1CCOc2ccccc21)Nc1ccccc1Br	102.0	103.0	1.0	-27.9	x	x	x
CCCN1CCN(C(=O)C2CCN(S(=O)(=O)c3ccc4c(c3)NC(=O)C(C)S4)CC2)CC1 (centres undefined)	100.0	51.0*	25.0*	-38.2	x	x	x
Cc1cc2ccccc2n1CCNC(=O)C(C)C	106.0	93.0	0.0	-14.5	x	x	x
CC1CCCN(CCCOc2ccc(Cl)cc2Br)C1 (centres undefined)	99.0	100.0	-1.0	6.7	x	x	x
COc1ccc2[nH]cc(CCNC(=O)COc3ccc4ccc(=O)oc4c3)c2c1	103.0	105.0	4.0	22.2	x	x	x
Cc1cc(O)cc(C)c1NS(=O)(=O)c1ccc2ccccc2c1	103.0	105.0	2.0	9.6	x	x	x
